RORgamma inh = qHTS for inhibitors of ROR gamma transcriptional activity; Nuclear receptor ROR-gamma (Mus musculus), P51450; 310,000 tested, 5.4% active; Drosophila S2 Gal4-RORgamma UAS-luciferase reporter, 20 h; Potency, µM (series often up to 53.6 µM), for the others: at the top dose activity change, negative = inhibition, actives largely listed as inhibitors; further: potency means the concentration at half of the fitted maximal effect; on the % scale 0 is the no-effect control and ±100 the full control effect; nearly all actives have a fitted effect of over 60% in size
Target sequence (P51450 whole entry, looked up, the tested form may be a part): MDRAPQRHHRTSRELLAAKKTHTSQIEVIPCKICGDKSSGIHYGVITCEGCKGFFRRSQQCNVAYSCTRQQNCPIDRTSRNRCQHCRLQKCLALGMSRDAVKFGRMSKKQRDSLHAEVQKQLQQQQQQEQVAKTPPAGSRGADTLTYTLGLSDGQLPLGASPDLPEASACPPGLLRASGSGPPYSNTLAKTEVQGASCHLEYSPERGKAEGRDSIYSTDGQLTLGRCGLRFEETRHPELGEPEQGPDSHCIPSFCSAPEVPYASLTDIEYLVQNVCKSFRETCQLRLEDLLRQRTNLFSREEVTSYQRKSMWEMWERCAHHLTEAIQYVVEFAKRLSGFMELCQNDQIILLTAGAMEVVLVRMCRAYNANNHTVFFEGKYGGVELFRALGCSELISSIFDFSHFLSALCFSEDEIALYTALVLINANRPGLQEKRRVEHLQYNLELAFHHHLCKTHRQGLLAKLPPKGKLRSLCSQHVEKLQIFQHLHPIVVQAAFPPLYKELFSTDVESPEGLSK
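Stable Schneider cell line, Gal4 DNA-binding domain fused to ROR gamma, UAS-luciferase. Cmpd 1 hr RT → CuSO4 700 uM final → 20 hr RT → luciferase reagent 10 min → luminescence.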
VP16 counter = VP16 counterscreen qHTS for inhibitors of ROR gamma transcriptional activity. 310,000 tested, 3.5% active. Drosophila S2 Gal4-VP16 UAS-luciferase, luminescence, 20 h. Potency, µM (highest dose often 53.6 µM), for the others: top-dose activity, negative = inhibition, usual class: inhibitors;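 further: Gal4-VP16 expression switched on by copper sulfate through the metallothionein promoter; potency means the concentration at half of the fitted maximal effect; on the % scale 0 is the no-effect control and ±100 the full control effect; nearly all actives have a fitted effect of over 50% in size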
IL1B secr inh = qHTS for Inhibitors of Inflammasome Signaling: IL-1-beta AlphaLISA Primary Screen | THP-1 LPS/ATP IL-1B secretion, AlphaLISA, 16 h; stronger effect = lower value | activity change, % at 57.5 µM | 360,000 tested, 4.7% active | AID 743279, 2014; in the data active means activity change below about -50%; inconclusive means mostly about -30% to -49%; further: on the % scale 0 is the no-effect control and ±100 the full control effect
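THP-1 cells pretreated 1 hr with compounds (up to 57.5 uM final), then stimulated with LPS (250 ng/mL final) plus ATP (1.25 mM final); secreted IL-1B measured by AlphaLISA after 16 hr, decreased signal indicating inhibition.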
MCF10A rereplic = A quantitative high throughput screen for small molecules that induce DNA re-replication in MCF 10a normal breast cells | 350,000 tested, 2.9% active | Potency, µM (top dose mostly 46.1 µM), inactives show at the top dose activity, positive = re-replication, hits mostly activators | MCF 10A DNA re-replication, Hoechst nuclear intensity, 48 h; further: potency means the concentration at half of the fitted maximal effect; % of control where 0% means no effect; nearly all actives have a fitted effect of over 50% in size
SW480 rereplic = A quantitative high throughput screen for small molecules that induce DNA re-replication in SW480 colon adenocarcinoma cells | SW480 DNA re-replication, Hoechst DNA content imaging, 48 h | Potency, µM (titrated, usually from 46.1 µM), inactives show top-dose re-replication activation, hits mostly activators | 340,000 tested, 1.8% active | AID 624297, 2012; further: potency means the concentration at half of the fitted maximal effect; % of control where 0% means no effect; nearly all actives have a fitted effect of over 55% in size
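SW480 cells exposed to compounds for 48 hr at 37 C, 5% CO2, then Hoechst-stained 40 min. Nuclear DNA content imaged by fluorescence scanning (405 nm excitation, 500-530 nm emission); re-replication scored as increased high-intensity nuclei.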
Active calls of the source: *; ? = inconclusive; nt = no result shown; [ ] = remark or other dose. In the library only some 11% were active in any assay of this set; here they are far more common. Unless noted, the call rests on the fitted dose curve; in most records, active means well fitted curve in the direction sought with a large enough effect; inconclusive means small, poorly fitted or top-dose-only effect, or another doubt; inactive means no such curve, though single readings can be large; an effect the other way counts as inactive or inconclusive.

SMILES	RORgamma inh	VP16 counter	IL1B secr inh	MCF10A rereplic	SW480 rereplic
CCn1c(Nc2ccccc2Cl)nc2ccccc21	-20%	-1%	-7	-3%	-2%
CCOC(=O)c1sc2c(c1C)c(=O)n(CCO)c(=O)n2Cc1ccccc1	0%	-5%	-1	-2%	-24%
CCC(=O)C1CCCN(C(=O)CCc2nnc(C3(c4ccc(Cl)cc4)CCC3)o2)C1 (configuration not stated)	36%	-3%	1	20%	-4%
Cc1ccccc1S(=O)(=O)N1C[C@H]2CON(C)[C@H]2C[C@H]1c1cccc(N2CCOCC2)c1	nt	nt	-9	-8%	-4%
CCN1CCN(S(=O)(=O)c2ccc(Cl)c(C(=O)N(C)Cc3cccc(Cl)c3Cl)c2)CC1	nt	nt	-69*	?	15%
Cc1ccc(N2CCN(C(C(=O)Nc3c(C)cccc3C)c3cc4ccccc4o3)CC2)cc1 (configuration not stated)	nt	nt	4	nt	nt
Cc1noc(C)c1C(=O)N1CCC2(CCCN(C(=O)Nc3ccccc3)C2)CC1	21%	0%	nt	nt	nt
Cc1ccccc1C(=O)O/N=C(\N)c1ccccc1	7.1µM*	10µM*	-4	?	?
CC(C)(C)C(=O)c1sc2nc(-c3cccs3)cc(C(F)(F)F)c2c1N	10µM*	-9%	-24	-1%	-2%
CCOc1ccccc1NC(=O)COC(=O)C1COc2ccccc2O1 (configuration not stated)	nt	nt	34	nt	nt
O=C(O)CCCC1(C(=O)O)CCCC1	nt	nt	22	-24%	2%
CCOc1ccc(NC(=O)NC23CC4CC(CC(C4)C2)C3)cc1	11%	-6%	-67*	17%	5%
COc1ccc(/C=N/NC(=O)c2nc(Cl)c(Cl)c(N)c2Cl)cc1COc1ccc(F)cc1F	?	-26%	61	15µM*	?
COc1cc(/C=C2\C(=O)N(c3ccccc3)N=C2C)ccc1Oc1ccc([N+](=O)[O-])cc1[N+](=O)[O-]	-35%	-28%	?	9.2µM*	-118%
CN(CC(=O)Nc1ccc(N2CCOCC2)cc1)Cc1c(O)ccc2ccccc12	1.8µM*	18%	-2	5%	-7%
Cc1ccc(S(=O)(=O)N2C[C@H]3C(=O)C[C@@H](c4ccccc4)N(S(=O)(=O)c4ccc(C)cc4)[C@H]3C[C@H]2c2ccccc2F)cc1	nt	nt	-20	nt	nt
COc1ccc(C)cc1NC(=S)NNC(=O)c1c(Br)cnn1C	2µM*	-19%	43	0%	0%
CCN(c1ccccc1)S(=O)(=O)c1ccc(N2CCN(c3ccccc3O)CC2)nc1	nt	nt	38	-4%	4%
O=C(/C=C/c1c(F)cccc1Cl)N1CCc2ccccc2C1	0.4µM*	2%	-63*	6%	4%
COC1(c2ccccc2)NC(=S)NN=C1c1ccccc1 (configuration not stated)	11µM*	?	10	?	1%
CCC1=NN(C(=O)c2cccnc2)C(O)(C(F)(F)F)C1 (configuration not stated)	11µM*	?	0	0%	-3%
Cc1cc(F)ccc1C(O)c1ncc(-c2cccc(F)c2)[nH]1 (configuration not stated)	nt	nt	-17	nt	nt
O=[N+]([O-])c1ccc(-c2ccc(/C=N/O)o2)cc1	3%	22%	9	0%	-10%
CC(Oc1ccc(F)cc1F)C(=O)NNC(=S)NCC1CCCO1 (configuration not stated)	11µM*	?	0	0%	-5%
O=C(c1ccccc1)N1N=C(C(F)(F)F)CC1(O)c1ccccc1 (configuration not stated)	-24%[1.91 µM]	?	27	10%	-4%
SMILES	RORgamma inh	VP16 counter	IL1B secr inh	MCF10A rereplic	SW480 rereplic
COc1cc(C(=O)N(C)CCOc2ccccc2)ccc1OCC(=O)Nc1cccc(C(F)(F)F)c1	nt	nt	-73*	?	14%
N#CCSc1nc2ccccc2c(=O)n1C1CCCCC1	-12%	-7%[10 µM]	10	-1%	0%
COc1cccc(C(C)(O)c2nc(-c3cccc(C(C)C)c3)cs2)c1 (configuration not stated)	nt	nt	-83*	nt	nt
Cc1ccccc1/C=C\c1nc2ccccc2c(=O)[nH]1	-5%	3%	0	?	?
CC1(c2ccc([N+](=O)[O-])cc2)Nc2ccccc2S1 (configuration not stated)	20%	-1%	?	9%	-1%
CC(C)N(C(=O)[C@H]1C[C@H](CC(=O)NCCc2ccccn2)C(=O)N2CCc3c([nH]c4cc(-c5ccco5)ccc34)[C@]12C)C(C)C	nt	nt	?	?	27%
Cc1ccc(S(=O)(=O)N2CCC(C(=O)NCc3ccccc3CN3CCCC3)CC2)cc1C	nt	nt	0	?	0%
Cc1ccc2nc3c(cc(C(N)=S)c(=N)n3CCCOC(C)C)c(=O)n2c1	3%	-18%	-9	?	-2%
Fc1ccccc1-c1n[nH]c(=S)n1CC1CCCO1 (configuration not stated)	11µM*	-11%	4	-51%	11%
O=C(NC1CCCCC1)C(c1ccccc1)N(Cc1ccc2c(c1)OCO2)C(=O)c1cnsn1 (configuration not stated)	28%	2%	-61*	?	29%
COC(=O)c1ccc(C(NC(=O)OCc2ccccc2)/C(=C/[C@@H](C)C(=O)NCc2ccc(S(C)(=O)=O)cc2)c2cccnc2)cc1 (some centres not stated)	12%	0%	nt	nt	nt
CC(C)n1c(C(=O)OCC(=O)NCc2ccc3c(c2)OCO3)cc2sccc21	?	0%	33	15µM*	8%
CC1(Br)C(Sc2ccccc2[N+](=O)[O-])=Nc2ccccc21 (configuration not stated)	nt	nt	14	nt	nt
Cc1cccc(Cn2c(C)nc3c(N)c(C)c(C)cc32)c1	13µM*	?	-7	2%	3%
COc1cc(OC)cc(-c2nnc(NC(=O)CCS(=O)(=O)c3ccccc3)o2)c1	nt	nt	-72*	?	?
CC1/C(=N/O)CC(c2ccccc2)NC1c1ccccc1 (configuration not stated)	-10%	-16%	-4	-1%	0%
N#Cc1ccc(NC(=O)CNc2cc(S(=O)(=O)N3CCOCC3)ccc2NCC2CCCO2)cc1 (configuration not stated)	4%	-4%	3	-2%	-1%
COc1ccccc1N1CCN(C(=O)CCC(=O)Nc2nnc(C(C)C)s2)CC1	-1%	-3%	18	12%	2%
O=C(c1ccc(Cn2c(=S)[nH]c3ccc(Br)cc3c2=O)cc1)N1CCN(C2CCCCC2)CC1	11µM*	?	-9	?	?
COCc1ccc(CN2CCc3c([nH]c4ccccc34)C2C(C)(C)C)o1 (configuration not stated)	11µM*	?	-53*	?	?

Bioassay records as filed in PubChem BioAssay.
